An excerpt weighted towards active compounds, which were near 22% of everything screened.
CYP2C9 inh: blocks human cytochrome P450 2C9; CYP2C9 Supersomes, luciferin-H conversion, luminescence; inhibition, % at 5 µM; 20% of 96,000 active; AID 777;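 active = blocking of liver enzyme CYP2C9 beyond about 50% at 5 µM, limit read from the data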
Target sequence (P11712 whole entry, looked up): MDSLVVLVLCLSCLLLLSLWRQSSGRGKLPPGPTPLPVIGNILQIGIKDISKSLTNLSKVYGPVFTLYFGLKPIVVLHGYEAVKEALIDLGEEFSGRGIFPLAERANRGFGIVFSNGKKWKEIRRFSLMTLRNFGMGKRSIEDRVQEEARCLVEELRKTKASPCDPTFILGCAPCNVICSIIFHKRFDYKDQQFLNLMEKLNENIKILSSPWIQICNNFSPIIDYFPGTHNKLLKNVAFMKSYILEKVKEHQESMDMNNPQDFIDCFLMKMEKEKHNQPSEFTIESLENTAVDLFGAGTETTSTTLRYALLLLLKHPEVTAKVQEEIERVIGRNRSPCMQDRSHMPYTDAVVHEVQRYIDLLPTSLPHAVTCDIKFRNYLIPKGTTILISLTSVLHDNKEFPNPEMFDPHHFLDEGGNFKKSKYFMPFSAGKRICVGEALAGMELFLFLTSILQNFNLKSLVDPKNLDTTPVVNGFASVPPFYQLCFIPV
CYP2C19 inhib: inhibitors of human CYP2C19. 21% of 96,000 active. inhibition, % at 5 µM. CYP2C19 Supersomes, luciferin-H EGE luminescence, 30 min. AID 778;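 active = CYP2C19 inhibition above a set limit at 5 µM in the primary screen, cut at about 50% in these data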
CYP2C19 activ: increases human CYP2C19 enzyme activity | activation factor at 5 µM | AID 1025 | 96,000 tested, under 10 active | recombinant CYP2C19, luciferin-H EGE luminescence; stronger effect = higher value; 0 = fully inhibited enzyme, 1 = untreated enzyme;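 active = activation factor of at least 2 at 5 µM in the primary screen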
Measles CPE: protection of cells from measles virus. Measles virus-infected cells, CPE protection, absorbance. protection (pct of control), % at 4 µM. 1.5% of 140,000 active. AID 841; in the data active = protection mostly above about 24%, no sharp cut-off; inactive = mostly below about 26%
CYP2C9 activ: increases human cytochrome P450 2C9 activity; activation factor at 5 µM; 1.4% of 96,000 active; P11712; recombinant CYP2C9, luciferin-H conversion, luminescence; stronger effect = higher value; factor 1 = untreated enzyme, 0 = blocked; AID 1024;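 active = activation factor of 2 or more for CYP2C9 at a 5 µM dose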
Of the large screens only hits and unclear results are named; the others gave an inactive call.

O=C(CNC(=O)c1ccc2ccccc2c1)OCC(=O)N1CCN(S(=O)(=O)c2ccc3ccccc3c2)CC1	none (no result: CYP2C9 inh, CYP2C19 inhib, CYP2C19 activ, CYP2C9 activ)
Cc1ccc(C)n1-c1ccc(C(=O)O)cc1	CYP2C9 inh 56
O=C1c2ccccc2C(Nc2ccc3c(c2)OCCO3)N1Cc1ccccc1 (centres undefined)	CYP2C9 inh 98, CYP2C19 inhib 99
CCOc1ccc(N(CC(=O)OC)S(=O)(=O)c2ccc(OC)c(OC)c2)cc1	CYP2C9 inh 55, CYP2C19 inhib 64
O=C(NC1CCCc2ccccc21)C1CCN(S(=O)(=O)c2ccccc2)CC1 (centres undefined)	none (no result: CYP2C9 inh, CYP2C19 inhib, CYP2C19 activ, CYP2C9 activ)
COc1ccc(-c2nc(NC(=O)c3n[nH]c(=O)c4ccccc34)sc2C)cc1	none (no result: CYP2C9 inh, CYP2C19 inhib, CYP2C19 activ, CYP2C9 activ)
CC(C)CCNC(=O)CCCOc1ccccc1	CYP2C19 inhib 54, Measles CPE 45
O=C(c1ccc(-c2nnc(Nc3ccccc3)c3ccccc23)cc1)N1C[C@H]2C[C@H](C1)c1cccc(=O)n1C2	none
CCn1ncc(C2=NOC(C(=O)NCCc3ccccc3)C2)c1C (centres undefined)	none
COc1cc(/C=N\NC(=O)c2ccc(Cn3cc(Br)c([N+](=O)[O-])n3)o2)cc(OC)c1O	none (no result: CYP2C9 inh, CYP2C19 inhib, CYP2C19 activ, CYP2C9 activ)
COC(=O)c1cc2sc(Cl)cc2n1CC(=O)N1CCCc2ccccc21	CYP2C9 inh 73, CYP2C19 inhib 83
Cc1ccc(-n2ncc(-c3nnc(SCC(=O)NC4CCCC4)o3)c2N)cc1C	none
CC(=O)N1C(=O)c2cccc3cccc(c23)C(=O)N1C(C)=O	Measles CPE 54
Cc1ccc(CSc2nnnn2C)cc1	CYP2C19 inhib 74
O=C(COC(=O)c1ccccc1)NCC1CCCO1 (centres undefined)	none
CCOC(=O)C1=C(C)NC(=S)NC1c1ccc(-c2cccc(Cl)c2C)o1 (centres undefined)	CYP2C9 inh 50.3
Cc1ccc(-c2nn(C)c(=O)c3ccccc23)cc1CNC(=O)Cn1nc(-c2ccccc2)c2ccccc2c1=O	none
C=C(C)CSc1nc2ncccc2[nH]1	none
CCn1c(-c2ccc(OC)c(OC)c2)n[nH]c1=S	none
Cc1noc(C)c1COC(=O)COc1ccc2c(C)cc(=O)oc2c1	Measles CPE 39
C[C@H](NC(=O)OC(C)(C)C)c1nnc(SCC(=O)c2ccc(Cl)cc2)o1	none
COc1ccc(-c2[nH]ncc2-c2ccc3c(c2)OCCO3)c(O)c1	CYP2C9 inh 66.5, CYP2C19 inhib 61.3
COCCNS(=O)(=O)c1cc(-c2nn(C)c(=O)c3ccccc23)ccc1C	CYP2C9 inh 70, CYP2C19 inhib 57
Cc1ccc2nc(-c3ccccc3Cl)cc(C(=O)Nc3cc(C)on3)c2c1	CYP2C9 inh 99, CYP2C19 inhib 82
Cc1nn(Cc2ccccc2)c(C)c1C(=O)OCC(=O)c1cc(C)n(CC(F)(F)F)c1C	CYP2C19 inhib 53
Cc1cc(C=C(C#N)C#N)c(C)n1-c1ccccc1	Measles CPE 51
O=C(CSc1ccc(Cl)cc1)N1CCOCC1	CYP2C19 inhib 74
CSc1cccc(NC(=O)COc2cccc3ccccc23)c1	CYP2C9 activ 2.2
Cc1ccc(Cn2cc(C(=O)c3ccc(F)cc3)c(=O)c3cc4c(cc32)OCCO4)cc1	none (no result: CYP2C9 inh, CYP2C19 inhib, CYP2C19 activ, CYP2C9 activ)
O=C(N1CCOCC1)N1CCC(n2nnc3ccccc32)CC1	none
O=C(N=Nc1c(O)[nH]c2ccc(Br)cc12)c1ccccc1-n1cccc1	CYP2C9 inh 64
O=C(Oc1ccccc1C(=O)Nc1ccccc1)c1ccc(Br)c([N+](=O)[O-])c1	none (no result: CYP2C9 inh, CYP2C19 inhib, CYP2C19 activ, CYP2C9 activ)
COc1ccc(C(c2nnnn2C2CCCCC2)N2CCN(c3ccccc3)CC2)cc1 (centres undefined)	CYP2C9 inh 75, CYP2C19 inhib 72 (no result: Measles CPE)
CC1CCN(S(=O)(=O)N2CCC(C(=O)NCc3cccs3)CC2)CC1	none
O=S(=O)(Nc1ccc2c(c1)OCCO2)c1ccc(Br)s1	CYP2C9 inh 96.2, CYP2C19 inhib 98.5
COc1ccc(S(=O)(=O)N(CCCN2CCOCC2)Cc2ccc(OC)c(OC)c2)cc1	CYP2C19 inhib 89
COc1ccc2c(c1)c(C(=O)CN1CCC(C(N)=O)CC1)c(C)n2C	none
COc1ccc(NS(=O)(=O)c2cc(OC)ccc2NC(=O)c2cc(C)oc2C)cc1	CYP2C19 inhib 91
CCc1ccc2c(CN3CCN(S(=O)(=O)c4ccc5c(c4)OCCO5)CC3)cc(=O)oc2c1	CYP2C9 inh 53
CN(C)CCNc1oc(-c2cccc(Cl)c2)nc1C#N	none
CC(C)P(=O)(c1cccc(C(=O)O)c1)C(C)C	none (no result: CYP2C9 inh, CYP2C19 inhib, CYP2C19 activ, CYP2C9 activ)
COc1cccc(N2CCN(CC(=O)Nc3nnc(-c4ccccc4)s3)CC2)c1	CYP2C9 inh 78.0, CYP2C19 inhib 50.4
